# Inconclusive results are not listed. A call without a number means that no potency is given here. Activity calls are given as the source filed them. The call rests on the fitted dose curve; in most records, active means well fitted inhibition curve with a large enough effect; inconclusive means small, poorly fitted or top-dose-only effect; inactive means flat fitted curve, though single readings scatter.
# Target: Voltage-gated inwardly rectifying potassium channel KCNH2 (Homo sapiens) (UniProt Q12809)
# Sequence (Q12809 whole entry, looked up): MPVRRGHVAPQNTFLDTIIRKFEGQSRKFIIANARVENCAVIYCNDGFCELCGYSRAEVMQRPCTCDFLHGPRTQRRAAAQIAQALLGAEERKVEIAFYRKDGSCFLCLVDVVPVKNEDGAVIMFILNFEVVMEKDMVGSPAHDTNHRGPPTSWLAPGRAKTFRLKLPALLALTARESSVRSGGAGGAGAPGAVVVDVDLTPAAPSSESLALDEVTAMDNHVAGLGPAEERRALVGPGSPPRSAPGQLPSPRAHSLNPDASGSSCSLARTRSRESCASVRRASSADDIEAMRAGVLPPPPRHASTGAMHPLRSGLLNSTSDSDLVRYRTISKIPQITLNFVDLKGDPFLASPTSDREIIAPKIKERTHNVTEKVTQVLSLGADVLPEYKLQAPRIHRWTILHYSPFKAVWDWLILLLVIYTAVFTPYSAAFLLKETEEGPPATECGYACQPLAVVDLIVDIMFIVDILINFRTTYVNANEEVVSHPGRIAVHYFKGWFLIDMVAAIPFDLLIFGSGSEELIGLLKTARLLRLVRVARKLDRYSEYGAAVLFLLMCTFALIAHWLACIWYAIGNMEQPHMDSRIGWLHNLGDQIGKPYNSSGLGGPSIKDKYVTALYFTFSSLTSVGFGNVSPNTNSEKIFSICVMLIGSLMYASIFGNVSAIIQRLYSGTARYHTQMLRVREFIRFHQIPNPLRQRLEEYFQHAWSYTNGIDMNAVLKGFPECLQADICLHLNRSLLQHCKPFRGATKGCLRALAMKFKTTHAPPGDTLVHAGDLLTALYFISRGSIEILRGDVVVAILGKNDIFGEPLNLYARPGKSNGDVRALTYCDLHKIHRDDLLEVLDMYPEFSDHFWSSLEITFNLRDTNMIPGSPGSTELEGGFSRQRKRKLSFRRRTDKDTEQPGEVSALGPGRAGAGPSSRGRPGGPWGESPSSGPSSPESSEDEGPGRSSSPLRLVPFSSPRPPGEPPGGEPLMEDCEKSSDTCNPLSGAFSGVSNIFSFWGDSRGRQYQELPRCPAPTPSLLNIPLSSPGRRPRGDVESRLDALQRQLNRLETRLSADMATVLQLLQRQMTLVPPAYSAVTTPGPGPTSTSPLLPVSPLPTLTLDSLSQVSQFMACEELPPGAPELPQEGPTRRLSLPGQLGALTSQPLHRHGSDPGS
# Assay: qHTS Assay for Small Molecule Inhibitors of the Human hERG Channel Activity (AID 588834);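 further: lower thallium flux fluorescence means stronger hERG block; nearly all actives have a fitted effect of over 50% in size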
# Conditions: U2OS BacMam hERG, FluxOR thallium flux fluorescence; series mostly up to 46.1 µM
# Summary of the method: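 In hERG-transduced U2OS cells, dye-loaded for 1 hr at room temperature in dark, test compounds incubated 10 min at 37 °C before thallium stimulation. AC50 values derived by Hill modelling of concentration-response.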
# Potency means the concentration at half of the fitted maximal effect.
row,SMILES,Potency
1,C[C@H]1CC[C@]2(NC1)O[C@H]1C[C@H]3[C@@H]4CC[C@H]5C[C@@H](O)CC[C@]5(C)[C@H]4CC[C@]3(C)[C@H]1[C@@H]2C,inactive
2,CCNCC(O)c1cccc(O)c1 (stereo not given),inactive
3,CC(C)(O)[C@@H]1[C@H]2OC(=O)[C@@H]1[C@]1(O)C[C@H]3O[C@]34C(=O)O[C@H]2[C@]14C,inactive
4,CC(=O)Oc1ccc2c3c1O[C@H]1[C@@H](OC(C)=O)C=C[C@H]4[C@@H](C2)N(C)CC[C@@]341,inactive
5,CCOC(=O)/C=C(C)/C=C/C[C@@H](C)CCCC(C)C,inactive
6,CCCCCCC(=O)O[C@H]1CC[C@H]2[C@@H]3CC[C@H]4CC(=O)C=C(C)[C@]4(C)[C@H]3CC[C@]12C,14.1 µM (active)
7,CC1(C)S[C@@H]2[C@H](N)C(=O)N2[C@H]1C(=O)O,inactive
8,C[C@]12CC[C@H]3[C@@H](CC[C@@]45O[C@@H]4C(O)=C(C#N)C[C@]35C)[C@@H]1CC[C@@H]2O,inactive
9,O=c1ccc2cc(O[C@@H]3O[C@H](CO)[C@@H](O)[C@H](O)[C@H]3O)c(O)cc2o1,inactive
10,CC1(C)[C@H](C=C(Cl)Cl)[C@H]1C(=O)OCc1c(F)c(F)cc(F)c1F,inactive
